Measurements as given in PubChem BioAssay (NCI).
The panel holds about 79,000 compounds, 15% with a hit somewhere; the sample as a whole holds those more often. Active and inactive are the calls of the source. Cut-off read from the data, not from the text of the source: active = growth inhibition above about 70%; inactive = the rest.

How the values were obtained:
[1] = NCI Yeast Anticancer Drug Screen. Data for the rad50 strain (AID 155);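 note: 0% = growth of vehicle-only cultures of the same strain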; details: S. cerevisiae rad50 strain growth inhibition, active compounds read high
Procedure, shortened: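 DNA repair mutant yeast, compound exposure, growth read-out; inhibition is taken relative to vehicle.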

[2] = NCI Yeast Anticancer Drug Screen. Data for the mec2-1 strain (AID 157); details: S. cerevisiae mec2-1 strain, active compounds read high
Procedure, shortened: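 Compounds were applied to mec2-1 yeast cells. Their growth was then compared with that of vehicle-treated cultures to give growth inhibition.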

[3] = NCI Yeast Anticancer Drug Screen. Data for the sgs1 mgt1 strain (AID 161);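 note: 0% = growth of cultures given vehicle only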; details: S. cerevisiae sgs1 mgt1 strain, active compounds read high
Procedure, shortened: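 Growth of a repair-deficient yeast mutant was monitored after compound treatment and expressed as inhibition relative to vehicle-treated cultures.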

[4] = NCI Yeast Anticancer Drug Screen. Data for the cln2 rad14 strain (AID 165);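 note: 0% = growth equal to vehicle treated cultures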; details: S. cerevisiae cln2 rad14 strain, active compounds read high
Procedure, shortened: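 Strain: cln2 rad14 yeast, altered in cell cycle control and DNA damage repair. Read-out: growth inhibition vs vehicle.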

[5] = NCI Yeast Anticancer Drug Screen. Data for the bub3 strain (AID 167); details: S. cerevisiae bub3 mutant strain, active compounds read high
Procedure, shortened: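 In this screen, a yeast mutant lacking normal mitotic checkpoint function is challenged with compound. Relative growth versus vehicle gives the inhibition value.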

[6] = NCI Yeast Anticancer Drug Screen. Data for the mlh1 rad18 strain (AID 175); details: S. cerevisiae mlh1 rad18 strain growth inhibition, active compounds read high
Procedure, shortened: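 A repair-deficient yeast strain is exposed to test compound, and growth is scored relative to vehicle-treated controls.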

[7] = at 5.0 µM (retest, dose inferred, filed as 0.5)
[8] = at 50.0 µM (retest, dose inferred, filed as 5.0)

Measured: growth inhibition

COc1ccc2c(c1)CN([C@@H](C)[C@H]1CC[C@H]3[C@@H]4CC[C@H]5C[C@@H](O)CC[C@]5(C)[C@H]4CC[C@]13C)CO2
inactive: [2]; [7] 59%
active: [1]; [7] 90% | [1]; [8] 99% | [1]; at 50.0 µM 99% | [2]; [8] 99% | [2]; at 50.0 µM 99.3% | [3]; [7] 97% | [3]; [8] 100% | [3]; at 50.0 µM 99.2% | [4]; [7] 95% | [4]; [8] 99% | [4]; at 50.0 µM 98.2% | [5]; [7] 91% | [5]; [8] 99% | [5]; at 50.0 µM 98.7% | [6]; [7] 97% | [6]; [8] 99% | [6]; at 50.0 µM 98.4%

CCN(CCCOc1ccccc1)CCN(CC)CCCOc1ccccc1
active: [4]; at 50.0 µM 73.2%
inactive: [1]; [7] 1% | [1]; [8] 13% | [1]; at 50.0 µM 34.5% | [2]; [7] 19% | [2]; [8] 38% | [2]; at 50.0 µM 33.2% | [3]; [7] 1% | [3]; [8] 59% | [3]; at 50.0 µM 60.9% | [4]; [7] 0% | [4]; [8] 11% | [5]; [7] 2% | [5]; [8] 14% | [5]; at 50.0 µM 42% | [6]; [7] 15% | [6]; [8] 44% | [6]; at 50.0 µM 35.6%

O=C(O)c1ccc(Br)cc1C(=O)c1ccccc1
inactive: [1]; [7] -18% | [1]; [8] -15% | [1]; at 50.0 µM 1.15% | [2]; [7] -19% | [2]; [8] 10% | [2]; at 50.0 µM 9.45% | [3]; [7] -2% | [3]; [8] 1% | [3]; at 50.0 µM -3.3% | [4]; [7] 31% | [4]; [8] -38% | [4]; at 50.0 µM 11.8% | [5]; [7] 8% | [5]; [8] -18% | [5]; at 50.0 µM 6.35% | [6]; [7] -11% | [6]; [8] 6% | [6]; at 50.0 µM -20.4%

O=[N+]([O-])C12CCCCC1([N+](=O)[O-])CCCC2 (configuration not stated)
active: [5]; at 50.0 µM 84.8%
inactive: [1]; [7] -1% | [1]; [8] 41% | [1]; at 50.0 µM 62.9% | [2]; [7] -5% | [2]; [8] 30% | [2]; at 50.0 µM 21.6% | [3]; [7] -3% | [3]; [8] 33% | [3]; at 50.0 µM 35.5% | [4]; [7] -9% | [4]; [8] 22% | [4]; at 50.0 µM 31.1% | [5]; [7] -1% | [5]; [8] 65% | [6]; [7] 0% | [6]; [8] 28% | [6]; at 50.0 µM 37.8%

COc1c2c3c(ccnc3c3ccccc13)C(=O)N2C
active: [1]; [8] 84% | [1]; at 50.0 µM 83% | [2]; [8] 72% | [2]; at 50.0 µM 71.3% | [3]; [8] 75% | [3]; at 50.0 µM 77.7% | [5]; [8] 72% | [5]; at 50.0 µM 75.6% | [6]; [8] 76% | [6]; at 50.0 µM 75%
inactive: [1]; [7] 29% | [2]; [7] 15% | [3]; [7] 19% | [4]; [7] -3% | [4]; [8] 52% | [4]; at 50.0 µM 61% | [5]; [7] 0% | [6]; [7] 17%

CC(=O)Sc1ccccc1C(=O)NCc1ccc(Cl)cc1
inactive: [1]; [7] 2% | [2]; [7] -8% | [3]; [7] 2% | [4]; [7] -12% | [5]; [7] 0% | [6]; [7] 13%
active: [1]; [8] 97% | [1]; at 50.0 µM 97.8% | [2]; [8] 98% | [2]; at 50.0 µM 99% | [3]; [8] 97% | [3]; at 50.0 µM 97.8% | [4]; [8] 94% | [4]; at 50.0 µM 98.5% | [5]; [8] 96% | [5]; at 50.0 µM 98.5% | [6]; [8] 96% | [6]; at 50.0 µM 98.7%

CCCCCCCCCCCCC1N=C(N)N2CCCC2=C1C(=O)OC (configuration not stated)
inactive: [3]; [7] 69%
active: [1]; [7] 82% | [1]; [8] 99% | [1]; at 50.0 µM 89.2% | [2]; [7] 99% | [2]; [8] 99% | [2]; at 50.0 µM 91.5% | [3]; [8] 99% | [3]; at 50.0 µM 87.4% | [4]; [7] 100% | [4]; [8] 99% | [4]; at 50.0 µM 90.5% | [5]; [7] 99% | [5]; [8] 99% | [5]; at 50.0 µM 90.4% | [6]; [7] 99% | [6]; [8] 99% | [6]; at 50.0 µM 84.7%

O=C(NCCN1CCCC1)c1cn2c(ccc3sc4ccccc4c(=O)c32)n1
active: [1]; [8] 89% | [2]; [8] 71% | [3]; [8] 77% | [5]; [8] 76% | [6]; [8] 81%
inactive: [1]; [7] 29% | [1]; at 50.0 µM 66% | [2]; [7] 21% | [2]; at 50.0 µM 49.6% | [3]; [7] 19% | [3]; at 50.0 µM 46% | [4]; [7] 19% | [4]; [8] 54% | [4]; at 50.0 µM 37.2% | [5]; [7] 20% | [5]; at 50.0 µM 25.9% | [6]; [7] 26% | [6]; at 50.0 µM 20.4%

CCC(CC)(c1ccc(C)cc1)c1ccc(C)cc1
active: [1]; [8] 99% | [1]; at 50.0 µM 99.5% | [2]; [8] 99% | [2]; at 50.0 µM 99.2% | [3]; [8] 99% | [3]; at 50.0 µM 98.8% | [4]; [8] 99% | [4]; at 50.0 µM 77.2% | [5]; at 50.0 µM 92.3% | [6]; [8] 99% | [6]; at 50.0 µM 99.6%
inactive: [1]; [7] -12% | [2]; [7] -10% | [3]; [7] -6% | [4]; [7] -80% | [5]; [7] 22% | [5]; [8] -55% | [6]; [7] 7%
